This is an account of results in PubChem BioAssay (NCATS).

One assay has as its system PC49. The assay can be described thus: qHTS profiling for inhibitors of Plasmodium falciparum proliferation (AID 504749). The settings on record: P. falciparum in erythrocytes, SYBR Green DNA, 72 h; series mostly up to 28.7 µM. Put shortly: (§1)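 Quantitative HTS: compounds pinned into medium, infected erythrocytes added (0.3% parasitemia, 2.5% hematocrit), 72 h culture at 37 C under 5% CO2. Saponin/Triton lysis with SYBR Green I, overnight RT, then fluorescence read.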
On the technique in general: qHTS replaces the single test concentration by a dilution series.

For the next assay, the system named is SC27B. The description is as above. The settings on record: P. falciparum in erythrocytes, SYBR Green DNA, 72 h; series mostly up to 28.7 µM. A digest of the protocol: as §1
For the next assay, the system named is TAB113. Described as above. The settings on record: P. falciparum in erythrocytes, SYBR Green DNA, 72 h; series mostly up to 28.7 µM. Put shortly:
as §1

For another assay, the system named is TAB165. The assay is described as above. To be noted: P. falciparum in erythrocytes, SYBR Green DNA, 72 h; series mostly up to 28.7 µM. Put shortly:
as §1

A further assay has as its system W2. Described as above. To be noted: P. falciparum in erythrocytes, SYBR Green DNA, 72 h; series mostly up to 28.7 µM. A digest of the protocol: as §1
Another assay has as its system CRL-7250. The assay can be described thus: Cytotoxic Profiling of Annotated Libraries Using Quantitative High-Throughput Screening (AID 1296008). For max response: % is set by controls: 0 for no effect and ±100 for the full control effect. The settings on record: Five cell lines viability, CellTiter-Glo ATP luminescence, 48-72 h; max response: stronger effect = lower value. Put shortly: (§2)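 Compounds were pin-transferred onto cells and incubated 48 or 72 hr at 37 degree Celsius, 95% humidity. CellTiter-Glo was added, plates sat 10 min at room temperature, then ATP-coupled luminescence was imaged as the viability read-out.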
A general note: Cellular ATP, detected with luciferase, serves as a proxy for viable cell number.

In another assay the test system is HEK293. The assay is described as above. To be noted: Five cell lines viability, CellTiter-Glo ATP luminescence, 48-72 h; max response: stronger effect = lower value. A digest of the protocol: as §2
Assay [1] deals with HaCat. Described as above. To be noted: Five cell lines viability, CellTiter-Glo ATP luminescence, 48-72 h; max response: stronger effect = lower value. Put shortly:
as §2

A further assay concerns KB-3-1. The description is as above. The settings on record: Five cell lines viability, CellTiter-Glo ATP luminescence, 48-72 h; max response: stronger effect = lower value. Put shortly:
as §2

Assay [2] deals with NIH3T3. Described as above. To be noted: Five cell lines viability, CellTiter-Glo ATP luminescence, 48-72 h; max response: stronger effect = lower value. A digest of the protocol:
as §2

In assay [3] the test system is HACAT. The experiment in a line: qHTS assay to identify novel small-molecules to repurpose for Merkel cell carcinoma treatment (AID 1296009). To be noted: MCC and control cell lines, CellTiter-Glo viability, 72 h; at 44.8 µM (top of the series) unless noted. Put shortly:
(§3)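 Viability readout: ATP luminescence (CellTiter-Glo) after 72 hr drug exposure at 37 degree celsius. Dose-response format was 8 points for NPC and 11 points for MIPE; data normalized to in-plate controls.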

The next assay concerns MCC-13. The description is as above. To be noted: MCC and control cell lines, CellTiter-Glo viability, 72 h; series mostly up to 46 µM. Put shortly: as §3
Another assay relates to MCC-26. Described as above. To be noted: MCC and control cell lines, CellTiter-Glo viability, 72 h; series mostly up to 46 µM. A digest of the protocol: as §3
A further assay has as its system MKL-1. The description is as above. The settings on record: MCC and control cell lines, CellTiter-Glo viability, 72 h; series mostly up to 46 µM. A digest of the protocol: as §3
Another assay relates to MKL-2. The description is as above. To be noted: MCC and control cell lines, CellTiter-Glo viability, 72 h; series mostly up to 46 µM. Put shortly: as §3
The test system of assay [4] is NIH3T3. The assay is described as above. To be noted: MCC and control cell lines, CellTiter-Glo viability, 72 h; at 44.8 µM (top of the series) unless noted. Put shortly: as §3
For the next assay, the system named is UISO. Described as above. To be noted: MCC and control cell lines, CellTiter-Glo viability, 72 h; series mostly up to 46 µM. A digest of the protocol:
as §3

In another assay the test system is WaGa. The assay is described as above. To be noted: MCC and control cell lines, CellTiter-Glo viability, 72 h; series mostly up to 46 µM. Put shortly: as §3
The test system of the next assay is HEK293T. Described as above. To be noted: MCC and control cell lines, CellTiter-Glo viability, 72 h; at 44.8 µM (top of the series) unless noted. A digest of the protocol: as §3
For a further assay, the system named is TAB109. The assay can be described thus: qHTS profiling for inhibitors of Plasmodium falciparum proliferation (AID 504749). To be noted: P. falciparum in erythrocytes, SYBR Green DNA, 72 h; series mostly up to 28.7 µM. Put shortly: as §1

Where “and” joins values, the source holds several entries; their conditions need not be identical. Equal entries are not always repeated. Inconclusive results are not listed. Some compounds were tested as several samples or in several runs, with calls that do not always agree. Calls of active or inactive are those of the source. Calls come from the whole dose curve; as a rule, active = well fitted inhibition curve with a large enough effect; inconclusive = small, poorly fitted or top-dose-only effect; inactive = flat fitted curve, though single readings scatter.
Note: nearly all actives have a fitted effect of over 60% in size.
Potency is the fitted concentration of half-maximal effect.

Turning to `COc1c(N2CCNC(C)C2)c(F)cc2c(=O)c(C(=O)O)cn(C3CC3)c12` (stereo not drawn), the Potency entry with PC49, in the assay on SC27B, in the assay with TAB113, in the assay on TAB165, with W2 and in the assay on MCC-13 was “inactive” each time. The Potency result in the assay with MCC-26, with MKL-1, in the assay on MKL-2, with UISO and in the assay on WaGa was “inactive” throughout. Moreover, the max response is -3.69% (inactive) in the assay with CRL-7250, -24.5% (inactive) in the assay with HEK293, 0.558% (inactive) with KB-3-1 and -3.19% (inactive) with NIH3T3 [2]. For the same molecule, the outcome in the assay on HaCat [1], in the assay with KB-3-1, with NIH3T3 [2], with HACAT [3] and with NIH3T3 [4] was inactive.
In the case of `NC1(c2ccc(-c3nc4ccn5c(=O)[nH]nc5c4cc3-c3ccccc3)cc2)CCC1`, the max response in the assay with CRL-7250 was -3.3% (inactive); with HaCat [1], -15.1% (inactive); with NIH3T3 [2] it was -6.67% (inactive). The Potency with HEK293 was 3.32 µM (active) and 2.37 µM (active) and 3.26 µM (active); in the assay with HaCat [1], 25.9 µM (active); in the assay on KB-3-1, 16.4 µM (active); in the assay with MKL-1 it was 20.9 µM (active); in the assay with MKL-2, 13.3 µM (active); with UISO it was 13.2 µM (active). In addition, in the assay with WaGa, the Potency is 16.6 µM (active) and 26.6 µM (active). The Potency result in the assay on MCC-13 and in the assay with MCC-26 was “inactive” throughout.
Turning to `CC(=O)CC(c1ccccc1)c1c(O)c2ccccc2oc1=O` (stereo not drawn), the max response is -2.79% (inactive) in the assay on CRL-7250; -6.98% (inactive) in the assay with HaCat [1]; 7.33% (inactive) and -13.6% (inactive) and 2.81% (inactive) in the assay with KB-3-1; -11.7% (inactive) and -5.84% (inactive) in the assay on NIH3T3 [2]. For the same molecule, the molecule was called inactive in the assay on CRL-7250, in the assay with HaCat [1], in the assay on HACAT [3] and in the assay with HEK293T. Besides, the Potency result with MCC-13, in the assay with MKL-1, in the assay on MKL-2, in the assay with UISO and in the assay with WaGa was “inactive” each time.
As to `CN(C)CCc1c[nH]c2ccc(CS(=O)(=O)N3CCCC3)cc12`, the Potency entry with PC49, with SC27B, with TAB109, with TAB113, in the assay on TAB165 and in the assay on W2 was “inactive” each time. The Potency result with MCC-13, in the assay on MCC-26, in the assay on MKL-1, in the assay with MKL-2, in the assay with UISO and in the assay with WaGa was “inactive” throughout. Moreover, the max response in the assay on CRL-7250 was -0.155% (inactive) and 1.13% (inactive); in the assay on HEK293 it was -11.2% (inactive) and 1.86% (inactive); with HaCat [1], -24.1% (inactive); in the assay on KB-3-1, 10.6% (inactive) and 7.32% (inactive); in the assay on NIH3T3 [2], -1.45% (inactive) and -5.53% (inactive). In addition, the result with HaCat [1] and in the assay with HACAT [3] was inactive.
Take `O=c1cc(O)c(Cl)c[nH]1`: the Potency result in the assay on PC49, with SC27B, in the assay with TAB109, in the assay on TAB113, in the assay on TAB165 and in the assay with W2 was “inactive” each time. In addition, the Potency result with MCC-13, in the assay on MKL-1, with MKL-2 and with UISO was “inactive” each time. In addition, the max response was -3.23% (inactive) in the assay on CRL-7250, -15.6% (inactive) with HaCat [1], 2.19% (inactive) with KB-3-1 and 2.08% (inactive) in the assay on NIH3T3 [2]. Also, the molecule was called inactive in the assay with CRL-7250, with HaCat [1], with NIH3T3 [2], with HACAT [3] and in the assay on NIH3T3 [4]. Besides, the Potency result in the assay with WaGa is “inactive and 8.33 µM (active)”.
As for `COc1ccc(-c2ccc3cc(C(=O)O)ccc3c2)cc1C12CC3CC(CC(C3)C1)C2`, the Potency result in the assay on PC49, in the assay on SC27B, with TAB109, with TAB113, in the assay on TAB165 and in the assay on MCC-13 was “inactive” throughout. For the same molecule, the Potency entry with MCC-26, in the assay on MKL-1, in the assay on MKL-2, in the assay on UISO and with WaGa was “inactive” in each case. Further, the max response in the assay on CRL-7250 is 1.82% (inactive) and 2% (inactive); in the assay with HEK293, 3.2% (inactive); with HaCat [1], -4.15% (inactive); with KB-3-1, -1.55% (inactive); with NIH3T3 [2] it was 4.1% (inactive). For the same molecule, the molecule was classed as inactive in the assay on HaCat [1], in the assay on KB-3-1, in the assay on NIH3T3 [2], in the assay on HACAT [3] and in the assay with NIH3T3 [4].
Regarding `CCN(C)C(=O)Oc1cccc([C@H](C)N(C)C)c1`, the Potency entry in the assay with PC49, in the assay on SC27B, in the assay with TAB109, in the assay on TAB113, in the assay on TAB165 and in the assay on W2 was “inactive” each time. Moreover, the Potency entry with MCC-13, in the assay with MKL-1, in the assay with MKL-2, in the assay with UISO and in the assay with WaGa was “inactive” throughout. Moreover, the max response is -5.92% (inactive) and -3.92% (inactive) with CRL-7250; -9.47% (inactive) in the assay with HEK293; -4.32% (inactive) with HaCat [1]; 1.39% (inactive) and 1.13% (inactive) in the assay on KB-3-1; 1.74% (inactive) and -5.17% (inactive) in the assay on NIH3T3 [2]. Moreover, the call in the assay with HEK293, in the assay on HaCat [1], in the assay on HACAT [3] and in the assay on HEK293T was inactive.
As for `COc1cc2c(Nc3ccc(Br)cc3F)ncnc2cc1OCC1CCN(C)CC1`, the Potency in the assay with SC27B was 2.82 µM (active); in the assay on TAB109 it was 2.24 µM (active); with TAB113, 2.24 µM (active); in the assay on TAB165, 3.55 µM (active); in the assay on W2, 3.38 µM (active); in the assay with CRL-7250, 18.7 µM (active). The Potency was 7.31 µM (active) in the assay with HaCat [1]; 5.9 µM (active) and 5.17 µM (active) with NIH3T3 [2]; 23.5 µM (active) and inactive with MCC-13; 20.9 µM (active) and inactive with UISO. Moreover, the call in the assay on CRL-7250, with NIH3T3 [2] and with NIH3T3 [4] was inactive. Moreover, the max response in the assay with HaCat [1] is 0.174% (inactive); in the assay with KB-3-1, -19.6% (inactive). In addition, the Potency entry in the assay on MCC-26, with MKL-1, in the assay on MKL-2 and with WaGa was “inactive” throughout.
Turning to `O=S(=O)(c1cccc2cnccc12)N1CCCNCC1`, the outcome in the assay with CRL-7250, in the assay with HEK293, with HaCat [1], with KB-3-1, in the assay with HACAT [3] and in the assay on HEK293T was inactive. The max response with HEK293 is -25.6% (inactive); in the assay on KB-3-1 it was -15.9% (inactive); in the assay on NIH3T3 [2] it was 0.496% (inactive) and -3.33% (inactive). Also, the Potency result in the assay on MCC-13, in the assay on MCC-26, in the assay with MKL-1, with MKL-2, with UISO and in the assay on WaGa was “inactive” in each case.
For the molecule `CCN[C@H]1C[C@H](C)S(=O)(=O)c2sc(S(N)(=O)=O)cc21`, the max response was -1.48% (inactive) and 1.03% (inactive) in the assay on CRL-7250; -5.09% (inactive) in the assay on HEK293; -6.44% (inactive) with HaCat [1]; 1.27% (inactive) and -0.756% (inactive) in the assay on KB-3-1; 0.236% (inactive) and 2.34% (inactive) with NIH3T3 [2]. In addition, the molecule was classed as inactive in the assay on HEK293, with HaCat [1], with HACAT [3] and in the assay with HEK293T. The Potency result in the assay with MCC-13, with MKL-1, in the assay with MKL-2, in the assay on UISO and in the assay on WaGa was “inactive” throughout.
